The source of these data is PubChem BioAssay (NCI).

Each structure is given as a SMILES string. Compounds without any hit were thinned out: in the full panel of roughly 83,000, 20% have a hit.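 Testing used 96-well plates and a 48-hour single-concentration exposure. Example: -40 means 40% of the starting cells died.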 A number with no mark means an inactive call. Active and inactive are the calls of the source. Rule for the calls: active = growth percent below 10; inactive = the rest.

What all share (assay): NCI-60 one-dose screen, 48 h (100 = growth as untreated, 0 = no growth, -100 = all killed)
Common to all, as to settings: 10 µM

The test system of test [1] is DU-145 prostate.
The subject of test [2] is K-562 leukemia.
Test [3] has as its system MALME-3M melanoma.
Test [4] concerns MDA-MB-231 breast.
Test [5] relates to RXF 393 renal.
Test [6] deals with SF-268 CNS.
In test [7] the test system is SF-295 CNS.
The subject of test [8] is SF-539 CNS.
The subject of test [9] is M14 melanoma.
Test [10] relates to UACC-257 melanoma.

Turning to `CNC(=O)c1cn(C2CC2)c2cc(N3CCN(C(=O)c4cc(OC)c(OC)c(OC)c4)CC3)c(F)cc2c1=O`, the growth in test [1] was 104%; in [2], 104%; in test [3], 103%; in test [4] it was 98.2%; in test [5] it was 112%; in [6], 96.8%. For the same compound, the growth in [7] is 98%; in test [8], 98.9%; in [9], 109%.
For the compound `COc1ccc(C(=O)CSc2nc(-c3cc(OC)ccc3OC)cc(-c3ccc(OC)cc3)c2C#N)cc1`, the growth was 108% in test [1]; 102% in test [2]; 110% in test [3]; 102% in test [4]; 107% in test [5]; 90% in test [6]. For the same compound, the growth was 100% in test [7], 86.5% in test [8] and 93.9% in [9].
Consider `Cc1ccc(-n2c(C)nn3c(=O)c4c5c(sc4nc23)CN(C)CC5)cc1`, for which the growth in test [1] was 99.8%; in [2], 100%; in test [3], 93.7%; in [4], 96.3%; in test [5], 105%; in [6] it was 94.1%. In addition, the growth in test [7] was 98.1%; in [8], 101%; in test [9] it was 95.8%.
For the compound `O=[N+]([O-])c1ccc(/C(=C/c2ccccc2)[n+]2ccccc2)cc1`, the growth in test [1] was 127%; in test [2] it was 91.9%; in test [3], 125%; in test [4] it was 111%; in test [5] it was 105%; in [6], 128%. Also, the growth was 102% in test [7], 107% in test [8], 101% in test [10] and 114% in test [9].
Consider `COc1cc(C(=O)N2CCN(c3cc4c(cc3F)c(=O)c(C(=O)NO)cn4C3CC3)CC2)cc(OC)c1OC`, for which the growth in test [1] is 104%; in [2], 103%; in test [3] it was 105%; in [4], 98.8%; in test [5], 104%; in test [6] it was 98%. For the same compound, the growth is 103% in test [7], 101% in test [8] and 103% in [9].
On to `CCOC(=O)c1sc2ncnc(Nc3ccc4c(cnn4C(=O)Nc4ccc(C)c(Cl)c4)c3)c2c1C`, for which the growth is 102% in test [1]; 102% in test [2]; 91.1% in test [3]; 96.5% in test [4]; 99.3% in test [5]; 103% in test [6]. Besides, the growth in test [7] was 102%; in test [8] it was 104%; in test [9], 103%.
On to `CCC(C)[C@H](NC(C)=O)C(=O)N[C@@H](CCCNC(=N)N)C(=O)N[C@@H](CCCCN)C(=O)N[C@@H](CC1CCC(O)CC1)C(=O)NC(C(=O)N[C@@H](CCSC)C(=O)N[C@@H](CCCNC(=N)N)C(=O)N[C@@]1(C)CCC/C=C\CCC[C@@](C)(C(=O)NC(C(=O)N[C@@H](CCC(=O)O)C(=O)N[C@@H](CC(C)C)C(=O)N[C@H](C(=O)N[C@@H](CCC(=O)O)C(N)=O)C(C)C)[C@@H](C)O)NC(=O)[C@H](CCC(N)=O)NC(=O)[C@H](CC(C)C)NC(=O)[C@H](CC(C)C)NC1=O)[C@@H](C)O` (stereo partly drawn), for which the growth is 93.7% in [1]; 95.4% in test [2]; 102% in test [3]; 98.8% in test [4]; 86.4% in test [5]; 47.9% in test [6]. For the same compound, the growth in test [7] was 101%; in test [8] it was 97.7%; in [9], 75.6%.
Take `COc1ccc(/C=C/c2nnc(/C=C/c3ccc(OC)c(OC)c3)o2)cc1OC`: the growth in test [1] was 49.2%; in test [2] it was 14.8%; in test [3], 57.1%; in test [4], 17.8%; in test [5], 27.4%; in [6] it was 41.9%. Further, the growth in test [7] is 12.5%; in [8], -11.8% (active); in test [9], 5.44% (active).
With `N#Cc1c(-c2ccc(Cl)cc2)cc(-c2cc(O)ccc2O)nc1N`, the growth was 21.7% in [1]; 29.1% in test [2]; 30.2% in test [3]; -5.89% (active) in test [4]; 15.7% in test [5]; 31.9% in test [6]. The growth is 75.6% in test [7], -1.42% (active) in test [8] and 2.5% (active) in [9].
In the case of `COCCn1cc(-c2nc(-c3cccnc3)cs2)c2cc(F)ccc21`, the growth in [1] is 90.4%; in [2] it was 95.2%; in test [3] it was 99.8%; in test [4], 92.3%; in [5], 99.5%; in [6], 90.7%. The values for the growth in test [7], in test [8] and in test [9] were 95.6%, 80.9% and 96.2%, respectively.
Regarding `c1cncc(-c2csc(-c3c[nH]c4ccccc34)n2)c1`, the growth in test [1] was 103%; in test [2], 97.7%; in test [3] it was 78.8%; in test [4] it was 73.5%; in test [5], 111%; in [6], 92.5%. Besides, the results for the growth in [7], in test [8] and in [9] were 92.6%, 84.9% and 85.8%, respectively.
As for `OCC1OC(n2cnc3c(NCc4ccco4)ncnc32)C(O)C1O` (stereo not drawn), the growth in [1] was 4.25% (active); in test [2] it was 33%; in test [3], 65.5%; in test [4], -5.65% (active); in test [5], -13.7% (active); in test [6] it was 44.6%. The growth in test [7] is 26.5%; in test [8], 21.7%; in test [10], 86.4%; in [9], 31.2%.
Regarding `N#Cc1c(-c2ccc(Cl)cc2)csc1NC(=O)Nc1ccc(Cl)c(C(F)(F)F)c1`, the growth in [1] was 5.84% (active); in test [2] it was 9.03% (active); in [3], -26.7% (active); in test [4], 2.12% (active); in test [5], 33.7%; in [6], 27.8%. The growth was -27.2% (active) in [7], 31.5% in test [8] and 8.06% (active) in [9].
Turning to `Clc1nc2ccccc2cc1Cn1nnc(Cc2ccccc2)n1`, the growth in test [1] was 75.2%; in [2], 55.2%; in test [3] it was 65.6%; in test [4], 53.1%; in test [5], 83.9%; in test [6] it was 65.7%. Besides, the growth in test [7] was 47.6%; in [8] it was 81.2%; in test [9], 73.6%.
For `O=C1CC(SC(=S)C2CCCC2=O)C(=O)N1` (stereo not drawn), the growth in [1] was 108%; in test [2], 98%; in test [3], 104%; in [4] it was 105%; in test [5], 115%; in [6], 102%. The growth in test [7] was 104%; in test [8] it was 104%; in test [10] it was 90.4%; in test [9], 101%.
With `CC(=O)N[C@H](C(=O)N[C@@H](CCCNC(=N)N)C(=O)N[C@@H](CCCCN)C(=O)N[C@@H](CCCNC(=N)N)C(=O)N[C@]1(C)CCC/C=C\CCC[C@@](C)(C(=O)N[C@@H](CC(C)C)C(=O)N[C@@H](CC(C)C)C(=O)N[C@@H](CCC(N)=O)C(=O)N[C@@H](CCC(=O)O)C(=O)N[C@@H](CCCNC(=N)N)C(=O)N[C@@H](CCC(=O)O)C(=O)N[C@@H](CC(C)C)C(=O)N[C@H](C(=O)N[C@@H](CCC(=O)O)C(N)=O)C(C)C)NC(=O)[C@H](CCCNC(=N)N)NC(=O)[C@H](CC(C)C)NC1=O)C(C)C`, the growth in test [1] was 99.7%; in test [2], 104%; in [3], 137%; in test [4], 108%; in test [5] it was 119%; in [6], 101%. Also, the values for the growth in test [7], in test [8] and in test [9] were 106%, 102% and 107%, respectively.
With `O=C(Nc1ccccc1)Nc1ncnc2c1ncn2-c1ccccc1`, the growth is 99.2% in test [1]; 98.7% in [2]; 76.5% in test [3]; 68.3% in test [4]; 95.4% in [5]; 92.5% in test [6]. Moreover, the figures for the growth in test [7], in test [8] and in test [9] were 31%, 82.8% and 81.4%, respectively.
Regarding `O=C1c2ccccc2-c2c1c1cccnc1c(=O)n2C[C@H](O)CO`, the growth in test [1] is 80.9%; in test [2], 76.6%; in test [3], 66.8%; in [4], 75.7%; in [5], 91%; in [6], 75.3%. Moreover, the figures for the growth in test [7], in test [8] and in test [9] were 50.3%, 52% and 75.4%, respectively.
With `COc1ccc(/C=C/C(=O)C(=O)/C=C/c2ccc(OC)c(OC)c2)cc1OC`, the growth is 22.5% in test [1]; 7.11% (active) in test [2]; 54.5% in test [3]; 2.99% (active) in test [4]; -63.3% (active) in [5]; 13.2% in test [6]. For the same compound, the results for the growth in [7], in test [8] and in [9] were 73.8%, 6.56% (active) and -10.5% (active), respectively.
As for `c1cnc2[nH]cc(-c3nc(-c4ccsc4)cs3)c2c1`, the growth in [1] was 98.8%; in test [2] it was 109%; in [3], 121%; in [4], 85.6%; in [5] it was 98.3%; in test [6], 79.9%. Besides, the growth is 101% in test [7], 93.7% in test [8] and 104% in test [9].
For the compound `C[C@@H](C[C@H](CCO)c1ccccc1)c1ccc2ccccc2c1`, the growth was -40.9% (active) in [1]; -35.2% (active) in [2]; -87.6% (active) in test [3]; -73.6% (active) in test [4]; -87.4% (active) in test [5]; -70.4% (active) in [6]. The growth in test [7] was -89.2% (active); in test [8], -82.7% (active); in [9], -84.2% (active).
Take `CNC(=O)c1cn2c3c(c(N4CCN(C)CC4)c(F)cc3c1=O)OC[C@@H]2C`: the growth was 104% in [1]; 102% in test [2]; 106% in test [3]; 102% in test [4]; 103% in [5]; 97% in test [6]. The figures for the growth in test [7], in test [8] and in test [9] were 98.7%, 105% and 106%, respectively.
As for `CC(=O)N[C@H](C(=O)N[C@@H](CCCNC(=N)N)C(=O)N[C@@H](CCCCN)C(=O)N[C@@H](CCCNC(=N)N)C(=O)NC(C(=O)N[C@@H](CC(C)C)C(=O)N[C@@H](CCCNC(=N)N)C(=O)N[C@@]1(C)CCC/C=C\CCC[C@@](C)(C(=O)N[C@@H](CCCNC(=N)N)C(=O)N[C@@H](CCC(=O)O)C(=O)N[C@@H](CC(C)C)C(=O)N[C@H](C(=O)N[C@@H](CCC(=O)O)C(N)=O)C(C)C)NC(=O)[C@H](CCC(N)=O)NC(=O)[C@H](CC(C)C)NC(=O)[C@H](CC(C)C)NC1=O)[C@@H](C)O)C(C)C` (stereo partly drawn), the growth in test [1] was -58.3% (active); in [2] it was -44.5% (active); in [3] it was -68.7% (active); in [4] it was -52.1% (active); in test [5] it was -43.9% (active); in test [6], -80.9% (active). Also, the growth in [7] was -4.34% (active); in test [8], -78% (active); in test [9], -61.2% (active).
As for `COc1cc2ncnc(NC3CCC(O)CC3)c2cc1OC` (stereo not drawn), the growth is 102% in test [1]; 58.2% in test [2]; 103% in test [3]; 93.7% in test [4]; 102% in test [5]; 101% in test [6]. Further, the growth is 94.9% in test [7], 95.4% in [8] and 98.8% in test [9].
With `C=C/C(C)=C/C[C@]1(C)[C@H](C)[C@@H](OC(=O)CCC)[C@H](O)[C@@]23C(=C[C@H](OC)C[C@@H]12)[C@@H](OC(=O)CCC)O[C@H]3OC(C)=O`, the growth was 14.3% in [1]; 10.3% in [2]; -63.7% (active) in test [3]; -62.7% (active) in test [4]; -89.4% (active) in test [5]; -8.13% (active) in test [6]. In addition, the values for the growth in test [7], in test [8] and in [9] were -59.6% (active), -74.4% (active) and -45.7% (active), respectively.
